Experimental data from PubChem BioAssay AID1566 (Sanford-Burnham Center for Chemical Genomics, 2009).
Screen size: about 290,000 compounds; about 1,800 (0.62%) were called active. The sample as a whole holds a higher share of actives than the screen did. Unmarked numbers belong to inactive results. Cut-off read from the data, not from the text of the source: active = inhibition above about 50%; inactive = the rest.

Assay: NOD2 signaling inhibitors, cell-based, luminescence, uHTS, HEK293 (AID 1566)
Details: HEK293 NOD2/NF-kB luciferase reporter, at 4 µM, hits give high values

Question: With `CCCOc1ccc(/C=N/Nc2ccccc2[N+](=O)[O-])c(OCCC)c1` as the compound, how does the inhibition read?
Answer: Its inhibition is 30.3%.

Question: For `COc1ccc(-c2nc(C#N)c(N3CCN(c4cccc(Cl)c4)CC3)o2)cc1OC`, which inhibition is on record?
Answer: Its inhibition is 0.1%.

Question: Which inhibition does the source give for `O=C(CN1C(=O)NC2(CCCC2)C1=O)Nc1ccccc1C(F)(F)F` here?
Answer: Its inhibition is 18.6%.

Question: For `COCCn1c(C)cc(C2=NNC(=Nc3ccc(Cl)cc3Cl)SC2)c1C`, which inhibition is on record?
Answer: The inhibition was 8.7%.

Question: For `COc1ccccc1CNC(=O)N1CCN(c2ccccc2C)CC1`, which inhibition is on record?
Answer: Its inhibition is 71% (active).

Question: With `COc1ccc(Cl)cc1NC(=O)COc1ccc(S(=O)(=O)N2CCOCC2)cc1C` as the compound, how does the inhibition read?
Answer: Its inhibition is 11.3%.

Question: Which inhibition does the source give for `CNC(=O)N(O)C1N(/N=C/c2cc(Br)ccc2O)C(=S)SC1(C)C` (stereo not given) here?
Answer: The inhibition was 13.6%.

Question: For `Cc1[nH]c2ccc(C(=O)N3CCCCC3)cc2c1C`, which inhibition is on record?
Answer: The inhibition was -56%.

Question: Which inhibition does the source give for `Cc1cc(C(=O)CN2C(=O)C3CC=CCC3C2=O)c(C)n1-c1ccccc1` (stereo not given) here?
Answer: Its inhibition is -109%.

Question: With `BrC(=C\c1ccccc1)/C=N/Nc1nc(N2CCOCC2)nc(N2CCOCC2)n1` as the compound, how does the inhibition read?
Answer: Its inhibition is -54.1%.

Question: For `CCOC(=O)c1c(-c2ccccc2)csc1NC(=O)CSc1nnnn1C`, which inhibition is on record?
Answer: Its inhibition is 12.2%.

Question: For `CC(C)c1ccc(NC(=O)c2ccccc2NC(=O)C2CC=CCC2C(=O)O)cc1` (stereo not given), which inhibition is on record?
Answer: The inhibition was -9.6%.

Question: For `COc1cc(SC)ccc1C(=O)Nc1nccs1`, which inhibition is on record?
Answer: The inhibition was -159%.

Question: For `O=C(Nc1ccc(N2CCCCC2)cc1)c1ccccn1`, which inhibition is on record?
Answer: The inhibition was 69.8% (active).

Question: With `O=C(NCc1ccccc1Cl)C1CCCN(c2ncnc3c2nc2n3CCCCC2)C1` (stereo not given) as the compound, how does the inhibition read?
Answer: Its inhibition is 18.9%.

Question: Which inhibition does the source give for `CCOc1ccc(C(=O)N/N=C(\c2ccccc2)c2ccccn2)cc1` here?
Answer: Its inhibition is -82%.

Question: With `COc1ccc(N2CCN(CC(=O)NCc3ccccc3)CC2)cc1` as the compound, how does the inhibition read?
Answer: Its inhibition is -7.3%.

Question: For `COc1ccccc1N1C(=O)c2ccc(C(=O)Nc3ccccc3O)cc2C1=O`, which inhibition is on record?
Answer: Its inhibition is -3.6%.

Question: With `O=C(NC1CCCCCC1)C(=S)NC1CCCCC1` as the compound, how does the inhibition read?
Answer: The inhibition was -56.5%.

Question: For `CC1CCCC(NCC(O)COC(c2ccc(F)cc2)c2ccc(F)cc2)C1C` (stereo not given), which inhibition is on record?
Answer: The inhibition was 0.7%.

Question: For `Cc1c(/C(O)=C2/C(=O)C(=O)N(CCN(C)C)C2c2ccc(C(C)C)cc2)cnn1-c1ccccc1` (stereo not given), which inhibition is on record?
Answer: Its inhibition is 28.4%.

Question: For `O=C(Nc1ccc2snnc2c1)N1CCCCC1`, which inhibition is on record?
Answer: Its inhibition is 3.3%.

Question: With `COc1ccccc1/C=C1\SC(=S)N(CCC(=O)N2CCCCC2CCO)C1=O` (stereo not given) as the compound, how does the inhibition read?
Answer: The inhibition was 5.9%.

Question: For `O=C(Nc1ccc2c(c1)OCO2)C1CCN(Cc2cc3c(cc2O)OCO3)CC1`, which inhibition is on record?
Answer: Its inhibition is 1.5%.

Question: Which inhibition does the source give for `Cc1ccc(S(=O)(=O)NC(=O)c2cc(C)n(-c3ccccc3)c2C)cc1` here?
Answer: The inhibition was 13.4%.

Question: Which inhibition does the source give for `Cc1ncc(CO)c(/C=N/Nc2ccc(C(F)(F)F)cn2)c1O` here?
Answer: The inhibition was 59.1% (active).

Question: Which inhibition does the source give for `CC(C)(C)c1ccc(-n2ncc3c2CCCC3NC(=O)CN2CCCC2=O)cc1` (stereo not given) here?
Answer: Its inhibition is 35.8%.

Question: With `O=C(NNc1ccc(F)cc1)c1c(F)cccc1Cl` as the compound, how does the inhibition read?
Answer: Its inhibition is -2.7%.

Question: With `O=C1OCC2=C1C(c1ccccc1)CC(=O)N2c1ccc(F)cc1` (stereo not given) as the compound, how does the inhibition read?
Answer: Its inhibition is -3.1%.

Question: With `O=C(NCCc1ccccc1)C1CCCN(c2ncnc3c2nc2n3CCCCC2)C1` (stereo not given) as the compound, how does the inhibition read?
Answer: Its inhibition is 18.5%.

Question: For `CC[n+]1c(/C=C/c2ccc(OC)c(OC)c2)ccc2ccccc21`, which inhibition is on record?
Answer: Its inhibition is -117%.

Question: With `O=C(CC(Nc1ccccc1Cl)C(=O)O)c1ccccc1` (stereo not given) as the compound, how does the inhibition read?
Answer: The inhibition was -21.4%.

Question: For `O=C(CN1CCc2ccccc2C1)Nc1cc(S(=O)(=O)N2CCOCC2)ccc1N1CCOCC1`, which inhibition is on record?
Answer: Its inhibition is -2.4%.

Question: For `Cn1[nH]c(=O)c(Cl)c(Cl)c1=O`, which inhibition is on record?
Answer: Its inhibition is 10.7%.

Question: With `CCOC(=O)N1CCN(S(=O)(=O)N2CCCC(C(=O)NCCCN3CC(C)CC(C)C3)C2)CC1` (stereo not given) as the compound, how does the inhibition read?
Answer: Its inhibition is -13.2%.

Question: For `CCOc1ccc2[nH]c(=O)c(CN(CC3CCCN3CC)C(=O)NCc3ccccc3)cc2c1` (stereo not given), which inhibition is on record?
Answer: Its inhibition is 13.6%.

Question: With `COC(=O)Cc1ccc(NC(=O)c2ccc(C)c(C)c2)cc1` as the compound, how does the inhibition read?
Answer: Its inhibition is -48.4%.

Question: With `C=C(C)C(=O)Oc1ccc(N2C(=O)[C@@H]3C4C=CC(C4)[C@@H]3C2=O)cc1` as the compound, how does the inhibition read?
Answer: The inhibition was -1.5%.

Question: With `c1ccc(-c2ccc(-c3nc(-c4ccccn4)no3)cc2)cc1` as the compound, how does the inhibition read?
Answer: Its inhibition is 67% (active).

Question: For `COc1cc(C(=O)OCC(=O)N2CCCCC2C)ccc1OCc1c(C)noc1C` (stereo not given), which inhibition is on record?
Answer: Its inhibition is -27.2%.

Question: With `CCN(CC)c1ncnc2ccc(Br)cc12` as the compound, how does the inhibition read?
Answer: The inhibition was 65.5% (active).

Question: Which inhibition does the source give for `O=C(O)c1cccc(NC(=O)c2cccc(S(=O)(=O)N3CCc4ccccc43)c2)c1` here?
Answer: Its inhibition is -26.3%.

Question: Which inhibition does the source give for `O=C(O)COc1ccccc1/C=N/n1c(C2CCCCC2)n[nH]c1=S` here?
Answer: The inhibition was 17.3%.

Question: With `Cc1ccc(C(=O)Nc2nnc(S(=O)(=O)N3CCCCCC3)s2)cc1` as the compound, how does the inhibition read?
Answer: The inhibition was 4.6%.

Question: For `C=CCc1cccc2cc(C(=O)O)c(=O)oc12`, which inhibition is on record?
Answer: Its inhibition is -2.5%.

Question: For `Cc1cccc(NC(=O)N2CCC(C(=O)c3ccc(F)cc3)CC2)c1`, which inhibition is on record?
Answer: The inhibition was -7.7%.

Question: Which inhibition does the source give for `O=C(/C=C/c1cccc(Cl)c1)NCc1ccccc1` here?
Answer: The inhibition was 9.9%.

Question: For `Cc1cc(OCC(=O)Nc2ccncc2)ccc1Br`, which inhibition is on record?
Answer: Its inhibition is 38.2%.

Question: Which inhibition does the source give for `Cc1cc(C(=O)NNC(=S)NCC(C)C)no1` here?
Answer: Its inhibition is -0.2%.

Question: Which inhibition does the source give for `c1ccc(-n2ncc3c(N4CCCCC4)ncnc32)cc1` here?
Answer: Its inhibition is -32.5%.

Question: Which inhibition does the source give for `COc1ccc(-c2csc(N3CCN(c4cc(C)nc5ccccc45)CC3)n2)cc1OC` here?
Answer: The inhibition was 70% (active).

Question: For `CNc1nc2cc([N+](=O)[O-])c([N+](=O)[O-])cc2nc1NC`, which inhibition is on record?
Answer: Its inhibition is 18.9%.

Question: For `Cc1ccc(CCNC(=O)C23C[C@H]4C[C@@H](C2)CC(n2nnc(C)n2)(C4)C3)cc1`, which inhibition is on record?
Answer: Its inhibition is 8.2%.

Question: With `Cc1ccc(NC(=O)Cc2ccccc2)c(C)c1` as the compound, how does the inhibition read?
Answer: Its inhibition is -14.9%.

Question: With `Cc1ccc(NC(=O)Nc2cnc3ccccc3c2)cc1` as the compound, how does the inhibition read?
Answer: The inhibition was -175%.

Question: With `Cc1ccc(-c2cc(C(F)F)nc(N3CCOCC3)n2)cc1` as the compound, how does the inhibition read?
Answer: Its inhibition is 15.5%.

Question: With `CN(c1ccc2nc3ccccc3c(=O)n2n1)C1CCCCC1` as the compound, how does the inhibition read?
Answer: Its inhibition is 79% (active).

Question: Which inhibition does the source give for `COc1ccc(NC(=O)c2sc3nc(N4CCOCC4)c4c(c3c2N)CCCC4)c(OC)c1` here?
Answer: The inhibition was 30.8%.

Question: For `COc1ccc(OC)c(NC(=O)c2cc3n(n2)C(C(F)(F)F)CC(c2ccc4c(c2)OCO4)N3)c1` (stereo not given), which inhibition is on record?
Answer: The inhibition was 35.2%.

Question: For `CCS(=O)(=O)N1CCN(c2ncnc3sc(C)c(C)c23)CC1`, which inhibition is on record?
Answer: Its inhibition is 18%.
